Data published in PubChem BioAssay AID1240 (Sanford-Burnham Center for Chemical Genomics, 2008).
Screen size: about 50,000 compounds; about 800 (1.6%) showed an effect of 50% or more. What follows is part of a selection rich in strong results, with near analogues and random picks from the rest.

molecular target: Bcl-2-like protein 10 (Homo sapiens) (UniProt Q9HD36); experiment: Phenotype converters, Bcl-B/TR3 peptide binding displacement, primary biochemical FP (AID 1240); settings: GST-Bcl-B / FITC-TR3 peptide fluorescence polarization; stronger effect = higher value; compound at 3.75 mg/L;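 further: 0% = Bcl-B with tracer peptide and DMSO and 100% = tracer peptide lacking Bcl-B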
Sequence (Q9HD36 whole entry, looked up): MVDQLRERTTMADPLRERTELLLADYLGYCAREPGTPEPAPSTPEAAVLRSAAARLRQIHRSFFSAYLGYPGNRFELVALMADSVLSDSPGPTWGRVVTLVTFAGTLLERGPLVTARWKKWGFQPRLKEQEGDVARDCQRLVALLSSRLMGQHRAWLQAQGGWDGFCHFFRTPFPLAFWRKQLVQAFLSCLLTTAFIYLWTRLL

Structure (SMILES) | displacement [%]
CCCC(=O)NC(c1ccco1)c1c(O)ccc2ccccc12 (configuration not stated) | 6.6
COC(=O)C1=C(C)N(C)C(C)=C(C(=O)OC)C1c1ccc(Br)cc1 | -10.8
COC(=O)CCN1C(=O)/C(=C\c2cc(Br)c(O)c(OC)c2)SC1=S | 53.8
O=C(/C=C/c1cccc([N+](=O)[O-])c1)Nc1ccc(-c2nc3ncccc3o2)cc1 | 45.3
O=C1CC(c2ccccc2)CC(O)=C1C=NCc1ccc2c(c1)OCO2 (configuration not stated) | -2.5
O=C(Cn1cc(/C=C2\SC(=S)NC2=O)c2ccccc21)Nc1ccccc1 | -11.9
Cc1ccc(OCC(=O)N/N=C\c2ccc(-c3ccc([N+](=O)[O-])cc3)o2)cc1 | 116
COc1ccc(C=C2C(=O)N(c3ccccc3)C(=S)N(c3ccccc3)C2=O)c(OC)c1 | 10.9
Cn1c(=O)cc(-c2ccccc2)c2ccccc21 | 7.4
CC1S/C(=N/N=C/c2ccccc2Cl)NC1=O (configuration not stated) | 1.2
Cc1ccc(C)n1Cc1ccc(C(=O)O)cc1 | 66.4
O=C(CCCN1C(=O)/C(=C\c2ccc(F)cc2)SC1=S)Nc1cc([N+](=O)[O-])ccc1O | 114
CC(C)(C)c1ccc(OCC(O)CS(=O)(=O)Cc2ccc(Cl)cc2)cc1 (configuration not stated) | 8.5
C=C(C)CSc1nc2sc3c(c2c(=O)n1CC(=C)C)CC(C)(C)OC3 | -10.4
O=C(COc1ccccc1Cl)Nc1ccc2nn(-c3ccccc3)nc2c1 | 78.4
COc1cc(OC)cc(C(=O)Nc2cccc(-c3nc4ncccc4o3)c2C)c1 | 5.6
COc1cccc(/C=C(\C#N)c2nc(-c3ccc(Br)cc3)cs2)c1 | -7.3
N#C/C(=C/c1c[nH]c2ccccc12)C(=O)Nc1cccc(Br)c1 | 90.7
CC(C)c1ccccc1OCCCN1CCOCC1 | -6
Cc1ccc(NC(=O)/C(=C/c2ccccc2)c2ccccc2)cc1C | 12.1
O=C(NC(NC(=S)Nc1cccc2ccccc12)C(Cl)(Cl)Cl)c1ccccc1 (configuration not stated) | 18.6
COc1cccc(NC(=O)CCN2C(=O)/C(=C/c3ccc(C)cc3)SC2=S)c1 | 39.1

Structure (SMILES) | displacement [%]
O=C(O)c1cc(S(=O)(=O)N2CCCCC2)ccc1O | -1.5
O=c1c2c(nc3cc(-c4ccc(I)cc4)[nH]n13)CCS2 | 97.5
O=c1c2ccccc2nc(/C=C/c2ccc([N+](=O)[O-])cc2)n1Cc1ccccc1 | 118
O=C(CCCN1C(=O)/C(=C\c2cccs2)SC1=S)Nc1ccccn1 | 13.2
Nc1nc2nc(C(F)(F)C(F)(F)C(F)(F)C(F)(F)F)cc(=O)n2[nH]1 | -1.7
COc1cc(/C=C/c2cc(C(F)(F)F)[nH]c(=O)n2)cc(OC)c1OC | 2.7
CCN(CC)c1ccc(/C=C2\SC(=S)N(CCc3ccccc3)C2=O)cc1 | 86
C=CCN1C(=O)/C(=C\c2ccc(OCc3ccccc3Cl)cc2)SC1=S | 95.7
CCOCCOC(=O)c1ccc(NC(=O)COc2ccc(C)cc2C)cc1 | -9
O=C1CC(N2CCN(c3ccccc3)CC2)C(=O)N1c1ccc(I)cc1 (configuration not stated) | -0.8
COc1ccc(/C=c2\sc3nnc(-c4ccc(C)cc4)n3c2=O)c(OC)c1 | 73.8
Cc1cccc(C=Nc2ccc(O)cc2)c1 | -8.4
CCOC(=O)C1=C(C)N=c2s/c(=C\c3ccc4c(c3)OCO4)c(=O)n2C1c1ccc2c(c1)OCO2 (configuration not stated) | 3.5
O=C(NCCC(c1ccccc1)c1ccccc1)C(F)(F)F | -1.5
N#C/C(=C/c1ccc(-c2ccc(S(N)(=O)=O)cc2)o1)C(=O)Nc1ccccc1 | -0.4
CCC(=O)Nc1nc(C)c(-c2csc(Nc3cccc(C(=O)O)c3)n2)s1 | 34.5
Cc1cc(/C=C2\SC(=O)NC2=O)c(C)n1C1CCCCC1 | 8.2
COc1ccc(/C=C2\SC(=NCc3ccccc3)N(Cc3ccccc3)C2=O)cc1OC | 7.1
COc1cc(/C=C/c2[nH]c(=O)[nH]c(=O)c2[N+](=O)[O-])cc(Br)c1OCc1ccccc1 | 15.6
O=C1C=CC(=O)N1c1ccc(Cl)cc1[N+](=O)[O-] | -9
CCOc1cc(/C=C2/SC(=S)N(C)C2=O)ccc1OS(=O)(=O)c1ccc(C)cc1 | -1.9
CCOc1ccc(NC(=O)c2c(N)sc(-c3ccccc3)c2C)cc1 | -0.3

Structure (SMILES) | displacement [%]
Cc1ccc(OCc2nc(-c3cccnc3)no2)c(Br)c1 | 10.7
COc1ccc(Cl)cc1NC(=O)C1=C(C)NC(=O)NC1c1cccc2ccccc12 (configuration not stated) | 15.4
Cc1ccc(/C=C/C(=O)Nc2cccc([N+](=O)[O-])c2)o1 | 10.1
O=C1/C(=C\c2cccc(C(F)(F)F)c2)SC(=S)N1Cc1ccccc1 | 11
O=c1[nH]c2ccc(Cl)cc2c(-c2ccccc2)c1N1CCOCC1 | -27.7
Cc1ccc(-c2nc3ccccc3o2)cc1NC(=O)COc1ccccc1[N+](=O)[O-] | -7.1
CCC1=NN2C(=N)/C(=C/c3ccc(-c4ccc(C)c(Cl)c4)o3)C(=O)N=C2S1 | 3.9
Cc1ccc(OCCCN2CCN(C)CC2)c(C(C)(C)C)c1 | -8
C=CCN1C(=O)/C(=C\c2ccc(OCc3ccccc3)cc2)SC1=S | 11.4
NNC(=O)CSc1nc2ccccc2n1Cc1ccccc1 | -9.6
Cc1ccc(C=C2C(=O)N(C)C(=O)N(C)C2=O)cc1 | 79.7
COc1cc(-c2csc(N)n2)ccc1O | 15.6
COc1ccc(/C=C2/SC(=S)NC2=O)cc1OCc1ccc(Cl)cc1 | 4.2
COc1ccc(N(CC(=O)NCCc2ccccc2)S(C)(=O)=O)c(OC)c1 | 3.4
CCC(=O)Nc1ccc(O)c(-c2nc3cc(C)c(C)cc3o2)c1 | -7
COc1ccc(C2=N/C(=C/c3ccc(F)cc3)C(=O)N2c2ccc(O)cc2)cc1 | 9
CCOc1cccc(-c2cc(C(=O)N3CCc4ccccc43)c3ccccc3n2)c1 | 110
COc1ccc(/C=C2\SC(=S)N(CC(=O)Nc3ncc(Cc4cccc([N+](=O)[O-])c4)s3)C2=O)cc1OC | 9.7
Cc1cc(=O)n2cc(Br)ccc2n1 | 0.1
COc1ccc(Cl)cc1NS(=O)(=O)c1cccc([N+](=O)[O-])c1 | 72.8
N#C/C(=C\c1ccc(-c2cccc([N+](=O)[O-])c2)o1)C(=O)N1CCOCC1 | -3.5
COc1cccc(C(=O)N2N=C(c3cccnc3)CC2(O)C(F)(F)F)c1 (configuration not stated) | -2.9

Structure (SMILES) | displacement [%]
CCSC1C(C)=C(C)C(=O)N1C(C)(C)c1cc(Cl)cc(Cl)c1 (configuration not stated) | 21.2
Cc1ccc(OCC(=O)N2CCCc3ccccc32)c(C)c1 | 6
CC(=O)n1cc(/C=C2\N=C(c3ccccc3F)OC2=O)c2ccccc21 | 7.6
O=C1NC(=O)C(=Cc2ccc(OC(=O)c3cccc([N+](=O)[O-])c3)cc2)C(=O)N1 | 1.8
COc1cc(/C=c2/sc3nc4ccccc4n3c2=O)cc(I)c1OCc1ccccc1 | 74.2
CC(=O)Oc1ccc2c(C)cc(=O)oc2c1C | -10.7
Cc1c(Nc2nc3nonc3nc2Nc2cccc(Cl)c2)c(=O)n(-c2ccccc2)n1C | 10
O=C(COc1ccccc1)Nc1ccc2nn(-c3ccc(Cl)cc3)nc2c1 | 6.3
O=C1c2cccc3c(N4CCCCC4)ccc(c23)C(=O)N1c1ccc(Cl)cn1 | 25.4
Cc1cc(/C=C2/NC(=S)NC2=O)c(C)n1-c1cccc(Cl)c1 | -12.9
Cn1c(=O)cc2c3c(c(N4CCCC4)ccc31)C(=O)c1ccccc1-2 | 38.2
O=C1/C(=C/c2ccco2)SC(=S)N1c1cccc(C(F)(F)F)c1 | 15.4
CSc1ccccc1NC(=O)CC1Nc2cc(C)c(C)cc2NC1=O (configuration not stated) | -41.6
COC(=O)c1cc(-c2ccc(C)cc2)nc2ccccc12 | 2.1
CCOC(=O)c1ccc(NC(=O)c2cc(-c3cccs3)nc3ccccc23)cc1 | 4.7
COc1ccc(OC)c(/C=C2\SC(=S)N(c3ccccc3C)C2=O)c1 | 158
COC(=O)C1=C(C)N(c2cc(C)cc(C)c2)/C(=C\c2sccc2C)C1=O | 27
O=C1c2ccc3c4c(ccc(c24)C(=O)N1Cc1ccco1)CC3 | 9.5
COc1cc(/C=C2\C=C(c3ccc(Br)cc3)OC2=O)c([N+](=O)[O-])cc1OC | 55
CCC1=NN(C(=O)c2ccncc2)C(O)(c2ccc(Br)cc2)C1 (configuration not stated) | 10.2
COc1cc(/C=C2/C(=N)N3N=C(C(C)C)SC3=NC2=O)cc(Cl)c1OCCOc1ccccc1 | -39
CCOC(=O)C1=C(C)NC2=C(C(=O)CC(C)(C)C2)C1c1ccc(OC(F)F)cc1 (configuration not stated) | -0.2

Structure (SMILES) | displacement [%]
COc1ccc(-c2cc(C(F)(F)F)n3nc(C(N)=O)c(Cl)c3n2)cc1OC | 33.4
CC(C)N1C(=O)c2cccc3c(N4CCCCC4)ccc(c23)C1=O | 9.8
O=C(NCc1cccs1)c1cc2n(n1)C(C(F)(F)F)CC(c1cccs1)N2 (configuration not stated) | 0
CSc1nc2sc3c(c2c(=O)[nH]1)CCN(Cc1ccccc1)C3 | 81
Cc1ccc(-c2ccc(OCC(=O)Nc3ccccc3C(N)=O)cc2)cc1 | 4.4
Cc1ccc(Cl)c(OCC(O)Cn2c(C)nc3ccccc32)c1 (configuration not stated) | -11.5
CCC1=NN2C(=N)/C(=C/c3ccc(-c4ccc(C(=O)O)cc4)o3)C(=O)N=C2S1 | 44.1
Cc1ccc(-c2cc(NC(=O)c3ccc(Cl)cc3Cl)n[nH]2)cc1 | 9.9
COc1ccc(Cl)cc1N=Cc1c(O)[nH]c(=O)[nH]c1=O | 10.3
Cc1cc(C)c2oc(-c3ccc(C)c(NC(=O)c4ccc(Br)o4)c3)nc2c1 | -3.8
CC1CCN(C2=NC(=O)/C(=C/c3ccc(N(C)C)cc3)S2)CC1 | 157
C=CCN1C(=O)/C(=C\c2cc(C)n(-c3ccc([N+](=O)[O-])cc3)c2C)SC1=S | 14.9
Fc1ccc(/C=N/Nc2nnc(-c3ccccc3)c(-c3ccccc3)n2)cc1 | 5.2
COc1ccccc1N=Cc1c(O)n(-c2ccccc2Cl)c(=O)[nH]c1=O | -6.6
CC1CN(C(=O)c2ccccc2C(=O)c2ncc[nH]2)CC(C)O1 (configuration not stated) | -0.9
O=S(=O)(O)c1nc2ccccc2n1-c1ccccc1 | -9.1
N/C(=N\OC(=O)c1ccc(Cl)c([N+](=O)[O-])c1)c1ccccc1 | -3.2
NC1=NC(=O)/C(=C\C=C\c2ccccc2)S1 | 154
CCOc1ccccc1/C=N/Nc1nnc(-c2ccccc2)c(=O)[nH]1 | -10.7
